Reference: PubChem BioAssay (Tox21)
Results filed as inconclusive are left out. The source made the active and inactive calls. Unless noted, calls come from the whole dose curve; as a rule, active = well fitted curve in the direction sought with a large enough effect in the repeat runs; inconclusive = weak or mixed curves; inactive = no such curve, though single readings can be large; an effect the other way counts as inactive or inconclusive.

Columns and labels:
[1] = target: Thyrotropin receptor (Homo sapiens) (UniProt P16473); assay: qHTS assay to identify small molecule antagonists of the thyroid stimulating hormone receptor (TSHR) signaling pathway (AID 1259385; calls by dose curve; note: nearly all actives have a fitted effect of over 20% in size)
In short: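 TSHR-HEK293 cells were plated and held 18 h at 37C/5% CO2, then given compound plus Ro20-1724 and stimulated with TSH at 1.5 ng/mL final. After 30 min at room temperature, cAMP was detected with cAMP-d2/anti-cAMP-cryptate (1 h) by fluorescence.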

[2] = qHTS assay to identify small molecule agonists of the estrogen receptor alpha (ER-alpha) signaling pathway in the presence of an antagonist - cell viability counter screen (AID 1259386);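 note: series mostly up to about 92 µM; cells exposed to compounds for 22 h at 37 °C before the viability read; nearly all actives have a fitted effect of over 30% in size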
In short: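 Viability counter screen using VM7Luc4E2 (full-length ER-alpha, four ERE-luciferase). The cells were treated with compounds alongside ICI-182,780 10.0nM for 22hr, and live-cell protease fluorescence was quantified with CellTiter-Fluor.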

[3] = target: Progesterone receptor (Homo sapiens) (UniProt P06401); assay: qHTS assay to identify small molecule antagonists of the progesterone receptor (PR) signaling pathway (AID 1346795; active = well fitted inhibition curve with a large enough effect in the signal ratio in the repeat runs, not every such curve was filed as active; the % refers to the signal ratio; note: potency is the fitted concentration of half-maximal effect)
In short: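 PR-UAS-bla HEK293T cells with beta-lactamase reporter under UAS control, in 2% charcoal-stripped FBS, treated with compounds plus 1 nM promegestone (R5020, final) for 16 hr at 37C. Read-out: FRET beta-lactamase substrate fluorescence after 2 hr at room temperature.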

[4] = qHTS assay to identify small molecule antagonists of the progesterone receptor (PR) signaling pathway - cell viability counter screen (AID 1346798); note: series mostly up to about 92 µM; nearly all actives have a fitted effect of over 50% in size
In short: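 PR-UAS-bla HEK293T cells, 3,000/well in 2% charcoal-stripped FBS medium, dosed with compounds plus R5020 agonist and incubated 16 h at 37C. Viability then measured in the same wells by CellTiter-Glo luminescence after 30 min at RT.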

[5] = qHTS assay to identify small molecule agonists of the progesterone receptor (PR) signaling pathway - cell viability counter screen (AID 1346799; calls by dose curve; note: nearly all actives have a fitted effect of over 45% in size)
In short: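 Counter screen in the PR-UAS-bla HEK293T wells (2% charcoal-stripped FBS, 16 h compound exposure at 37 C) after the bla read. CellTiter-Glo added, 30 min at room temperature, luminescence read as cell viability.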

[6] = qHTS assay to identify small molecule antagonists of the TGF-beta/Smad signaling pathway - cell viability counter screen (AID 1346824); note: nearly all actives have a fitted effect of over 50% in size
In short: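 SBE-bla HEK 293T cells were plated overnight at 37 C, then given compounds in DMSO plus TGF-beta1 (added as 0.25 ng/mL solution) for 5 hr. After the bla read, CellTiter-Glo was added to the same wells and luminescence read after 30 min at room temperature.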

[7] = qHTS assay to identify small molecule agonists of the TGF-beta/Smad signaling pathway - cell viability counter screen (AID 1346829); note: top concentration of the series differs between compounds; nearly all actives have a fitted effect of over 45% in size
In short: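 Luminescence from CellTiter-Glo, read after a 30 min room-temperature incubation, gives cell viability of SBE-bla HEK 293T cells treated 5 hr with compounds at 37 C.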

[8] = qHTS assay to identify small molecule agonists of the TGF-beta/Smad signaling pathway (AID 1346859; active = well fitted activation curve with a large enough effect in the signal ratio in the repeat runs, not every such curve was filed as active; the % refers to the signal ratio; note: series mostly up to about 77 µM)
In short: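 SBE-bla HEK293T cells plated overnight, then compound exposure for 5 h at 37 C. Beta-lactamase reporter read with LiveBLAzer B/G FRET substrate after 2 h at room temperature, fluorescence at 405 nm excitation, 460/530 nm emission.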

[9] = target: Thyrotropin-releasing hormone receptor (Homo sapiens) (UniProt P34981); assay: qHTS assay to identify small molecule antagonists of the thyrotropin-releasing hormone receptor (TRHR) signaling pathway (AID 1346877; active = well fitted inhibition curve with a large enough effect in the repeat runs, not every such curve was filed as active; note: series mostly up to about 51 µM)
In short: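 Following an 18 h incubation at 37 °C and a 2 h calcium dye load, TRHR-HEK293 cells were exposed to compound (5 min, room temperature) and challenged with TRH, 1 nM final.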

[10] = target: Thyrotropin-releasing hormone receptor (Homo sapiens) (UniProt P34981); assay: qHTS assay to identify small molecule agonists of the thyrotropin-releasing hormone receptor (TRHR) signaling pathway (AID 1346891; calls by dose curve; note: series mostly up to about 58 µM)
In short: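 HEK293 cells expressing TRHR plated 18 h at 37 C/5% CO2, calcium dye-loaded 2 h at 37 C, then compound added (agonist mode); kinetic calcium fluorescence read 3 min at 1 s intervals; 15 concentrations in triplicate.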

[11] = Human pregnane X receptor (PXR) small molecule agonists, qHTS cell viability counter screen (AID 1346977); note: nearly all actives have a fitted effect of over 50% in size
In short: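 PXR-Luc HepG2 cells (2,000/well, 5% charcoal-stripped FBS) preincubated 5 hr, then exposed to compounds 24 hr at 37 C. Viability read in the same wells by CellTiter-Fluor fluorescence, reagent added at 23 hr, 1 hr incubation.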

[12] = Caspase-3/7 induction in HepG2 cells by small molecules, qHTS assay (AID 1346978); note: nearly all actives have a fitted effect of over 15% in size
In short: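 Wild-type HepG2 cells (2,000/well) were settled 5 h at 37 C, 5% CO2, then exposed to compounds in DMSO for 17 h. Caspase-3/7 activity was read by luminescence 30 min after adding Caspase-Glo 3/7 reagent at room temperature.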

[13] = Caspase-3/7 induction in CHO-K1 cells by small molecules, qHTS assay (AID 1346980); note: nearly all actives have a fitted effect of over 15% in size
In short: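 Wild-type cells were seeded at 1,500 per well and settled 5 hr at 37 C, 5% CO2, then exposed to DMSO-dissolved compounds for 17 hr. Caspase-Glo 3/7 reagent was added, and luminescence was read after 30min at room temperature.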

[14] = Caspase-3/7 induction in HepG2 cells by small molecules, qHTS cell viability counter screen (AID 1346981); note: series mostly up to about 92 µM; nearly all actives have a fitted effect of over 30% in size
In short: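 Viability determined by CellTiter-Fluor fluorescence in HepG2 wells also used for the luminescent Caspase-Glo 3/7 read. Compounds were present for 16 hr at 37 C, 5% CO2 before reagent addition.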

[15] = Caspase-3/7 induction in CHO-K1 cells by small molecules, qHTS cell viability counter screen (AID 1346979); note: nearly all actives have a fitted effect of over 35% in size; note: potency is the fitted concentration of half-maximal effect
In short: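 Wild-type CHO-K1 cells (1,500/well) treated with compound after 5 h plating; after 16 h at 37C, viability read as CellTiter-Fluor fluorescence following 1 h reagent incubation, in the same wells as the caspase read.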

[16] = target: Nuclear receptor subfamily 1 group I member 2 (Homo sapiens) (UniProt O75469); assay: Human pregnane X receptor (PXR) small molecule agonists, qHTS assay (AID 1346982); note: nearly all actives have a fitted effect of over 35% in size
In short: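 Compound-induced hPXR transactivation of a CYP3A4 luciferase reporter was scored in HepG2 PXR-Luc cells over 24 hr at 37 C, 5% CO2, by luminescence.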

[17] = target: Progesterone receptor (Homo sapiens) (UniProt P06401); assay: qHTS assay to identify small molecule agonists of the progesterone receptor (PR) signaling pathway (AID 1346784; calls by dose curve; note: nearly all actives have a fitted effect of over 30% in size)
In short: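 PR-UAS-bla HEK 293T cells (beta-lactamase reporter under UAS) in 2% charcoal-stripped FBS, dosed with 23 nL compound after 6 hr, incubated 16hr at 37C. LiveBLAzer B/G FRET substrate added, fluorescence read after 2 hours.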

[18] = target: Nuclear receptor subfamily 1 group I member 2 (Rattus norvegicus) (UniProt Q9R1A7); assay: Rat pregnane X receptor (rPXR) activation by small molecules, qHTS assay (AID 1346983); details: rPXR luciferase reporter cells, One-Glo luminescence, 24 h; hits give high values; note: nearly all actives have a fitted effect of over 20% in size
In short: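 Cell-based rPXR luciferase reporter assay, 2,000 cells per well, rested 5hr at 37 C before compound addition in DMSO, then 24 hr at 37 C. One-Glo reagent was added and luminescence read after 30 min at room temperature.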

[19] = target: Nuclear receptor subfamily 1 group I member 2 (Homo sapiens) (UniProt O75469); assay: CYP3A4 induction through human pregnane X receptor (PXR) by small molecules, qHTS assay (AID 1346984); note: nearly all actives have a fitted effect of over 40% in size
In short: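 Readings come from a luciferase reporter: DPX-2 cells, which are HepG2 cotransfected with PXR and a CYP3A4-promoter construct, were exposed to test compounds for 24 h at 37C before One-Glo detection.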

[20] = target: Nuclear receptor subfamily 1 group I member 2 (Homo sapiens) (UniProt O75469); assay: Human pregnane X receptor (PXR) activation by small molecules, qHTS assay (AID 1346985); note: nearly all actives have a fitted effect of over 40% in size
In short: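 DPX-2 cells (HepG2 co-transfected with a PXR response element and a CYP3A4-promoter luciferase construct) were seeded at 2,000 per well, rested 5 hr at 37C, then exposed to DMSO-dissolved compounds for 24 hr. Activation was read as luciferase luminescence.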
% is set by controls: 0 for no effect and ±100 for the full control effect.

Sequence of Thyrotropin-releasing hormone receptor (Homo sapiens) (P34981 whole entry, looked up): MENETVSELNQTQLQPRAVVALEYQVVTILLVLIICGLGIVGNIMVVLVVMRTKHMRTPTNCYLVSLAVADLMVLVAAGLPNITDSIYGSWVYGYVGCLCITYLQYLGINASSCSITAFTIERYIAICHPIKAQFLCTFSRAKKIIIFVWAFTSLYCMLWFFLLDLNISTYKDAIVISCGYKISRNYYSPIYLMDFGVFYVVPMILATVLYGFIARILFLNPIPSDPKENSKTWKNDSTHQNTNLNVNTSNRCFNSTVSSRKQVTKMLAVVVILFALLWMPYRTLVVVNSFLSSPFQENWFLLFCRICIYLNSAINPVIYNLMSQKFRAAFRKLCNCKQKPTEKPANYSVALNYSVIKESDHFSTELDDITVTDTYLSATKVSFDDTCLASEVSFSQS
Sequence of Thyrotropin receptor (Homo sapiens) (P16473 whole entry, looked up): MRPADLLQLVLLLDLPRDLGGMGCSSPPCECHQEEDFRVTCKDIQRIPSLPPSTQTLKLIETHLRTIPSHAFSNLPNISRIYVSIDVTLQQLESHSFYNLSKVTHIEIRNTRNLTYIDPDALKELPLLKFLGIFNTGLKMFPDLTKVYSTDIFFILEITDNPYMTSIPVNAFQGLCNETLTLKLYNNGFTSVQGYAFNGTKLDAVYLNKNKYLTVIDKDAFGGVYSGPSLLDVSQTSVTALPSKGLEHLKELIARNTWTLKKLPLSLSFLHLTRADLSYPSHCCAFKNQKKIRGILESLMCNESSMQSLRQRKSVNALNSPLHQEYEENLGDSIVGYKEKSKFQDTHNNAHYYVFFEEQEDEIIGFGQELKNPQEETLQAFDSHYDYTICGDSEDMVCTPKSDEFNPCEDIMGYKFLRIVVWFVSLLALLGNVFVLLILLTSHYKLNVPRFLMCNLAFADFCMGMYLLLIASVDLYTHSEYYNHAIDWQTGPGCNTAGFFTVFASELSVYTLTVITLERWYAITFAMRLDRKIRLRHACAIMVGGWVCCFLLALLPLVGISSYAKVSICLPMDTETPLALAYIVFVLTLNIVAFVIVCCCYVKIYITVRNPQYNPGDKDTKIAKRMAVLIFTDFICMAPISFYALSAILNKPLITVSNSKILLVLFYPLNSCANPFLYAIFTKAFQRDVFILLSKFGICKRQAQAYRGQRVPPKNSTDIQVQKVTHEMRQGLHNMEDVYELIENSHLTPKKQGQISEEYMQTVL
Sequence of Progesterone receptor (Homo sapiens) (P06401 whole entry, looked up): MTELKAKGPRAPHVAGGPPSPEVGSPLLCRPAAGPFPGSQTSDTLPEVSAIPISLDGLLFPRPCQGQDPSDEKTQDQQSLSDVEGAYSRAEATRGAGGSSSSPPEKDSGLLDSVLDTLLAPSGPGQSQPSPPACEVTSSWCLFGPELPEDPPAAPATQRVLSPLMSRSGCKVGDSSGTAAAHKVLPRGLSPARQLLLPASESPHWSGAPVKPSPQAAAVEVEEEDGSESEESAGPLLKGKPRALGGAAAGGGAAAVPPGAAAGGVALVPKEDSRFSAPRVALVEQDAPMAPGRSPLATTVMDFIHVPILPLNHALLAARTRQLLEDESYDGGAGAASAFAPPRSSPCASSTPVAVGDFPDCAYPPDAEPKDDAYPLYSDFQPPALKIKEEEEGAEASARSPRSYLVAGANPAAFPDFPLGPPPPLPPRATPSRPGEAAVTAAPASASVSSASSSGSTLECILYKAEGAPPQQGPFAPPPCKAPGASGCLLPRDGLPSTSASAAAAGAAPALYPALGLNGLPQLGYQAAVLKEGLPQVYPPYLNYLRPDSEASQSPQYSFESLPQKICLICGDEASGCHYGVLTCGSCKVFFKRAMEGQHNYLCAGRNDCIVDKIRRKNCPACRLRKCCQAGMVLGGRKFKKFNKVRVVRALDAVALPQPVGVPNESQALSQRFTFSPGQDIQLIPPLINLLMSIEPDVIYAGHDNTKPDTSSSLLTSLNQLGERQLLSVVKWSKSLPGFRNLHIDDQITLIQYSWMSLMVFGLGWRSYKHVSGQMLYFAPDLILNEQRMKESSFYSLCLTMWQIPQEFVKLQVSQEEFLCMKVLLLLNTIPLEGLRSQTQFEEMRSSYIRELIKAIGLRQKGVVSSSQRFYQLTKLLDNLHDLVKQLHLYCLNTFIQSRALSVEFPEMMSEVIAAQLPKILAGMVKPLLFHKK
Sequence of Nuclear receptor subfamily 1 group I member 2 (Homo sapiens) (O75469 whole entry, looked up): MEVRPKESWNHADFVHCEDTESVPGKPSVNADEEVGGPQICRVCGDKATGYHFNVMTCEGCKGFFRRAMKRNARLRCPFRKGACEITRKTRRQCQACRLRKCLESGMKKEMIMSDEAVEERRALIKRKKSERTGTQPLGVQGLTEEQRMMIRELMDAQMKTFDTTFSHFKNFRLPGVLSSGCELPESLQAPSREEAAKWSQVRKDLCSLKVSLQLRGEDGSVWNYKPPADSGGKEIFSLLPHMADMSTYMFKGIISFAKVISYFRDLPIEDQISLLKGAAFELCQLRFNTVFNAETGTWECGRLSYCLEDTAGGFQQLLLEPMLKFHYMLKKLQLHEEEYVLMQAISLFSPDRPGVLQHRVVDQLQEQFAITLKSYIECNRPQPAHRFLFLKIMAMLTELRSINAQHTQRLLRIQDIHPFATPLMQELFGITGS
Sequence of Nuclear receptor subfamily 1 group I member 2 (Rattus norvegicus) (Q9R1A7 whole entry, looked up): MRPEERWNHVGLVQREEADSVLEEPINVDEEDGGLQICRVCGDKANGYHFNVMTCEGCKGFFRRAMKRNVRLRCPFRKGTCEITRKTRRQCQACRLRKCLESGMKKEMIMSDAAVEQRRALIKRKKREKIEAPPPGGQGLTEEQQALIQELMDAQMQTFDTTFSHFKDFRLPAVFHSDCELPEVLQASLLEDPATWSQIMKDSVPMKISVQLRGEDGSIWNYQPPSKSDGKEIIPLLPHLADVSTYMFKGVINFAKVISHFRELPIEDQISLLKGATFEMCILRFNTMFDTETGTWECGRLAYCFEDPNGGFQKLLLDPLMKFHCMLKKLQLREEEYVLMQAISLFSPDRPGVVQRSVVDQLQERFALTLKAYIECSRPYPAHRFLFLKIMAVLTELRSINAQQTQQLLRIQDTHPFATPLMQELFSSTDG

CCC(C=O)CC
inactive: outcome [1] | Potency [2] | Potency [3] | Potency [4] | Potency [5] | outcome [6] | outcome [7] | outcome [8] | outcome [9] | outcome [10] | Potency [11] | Potency [12] | outcome [13] | Potency [14]

COCCOC(=O)C1=C(C)NC(C)=C(C(=O)OC(C)C)C1c1cccc([N+](=O)[O-])c1 (configuration not stated)
active: Potency [3] 10.6 µM | Potency [15] 21.1 µM
inactive: outcome [1] | Potency [2] | Potency [4] | outcome [6] | outcome [7] | outcome [8] | outcome [9] | outcome [10] | Potency [11] | Potency [12] | outcome [13]

C=CCCCCCCCCCCCC
inactive: outcome [1] | Potency [2] | Potency [4] | Potency [5] | outcome [6] | outcome [7] | outcome [8] | outcome [9] | outcome [10] | Potency [11] | Potency [12] | Potency [15] | outcome [13] | Potency [14] | Potency [16]

Cc1ccc2c(c1)OCC(=O)CO2
inactive: Potency [2] | Potency [17] | Potency [3] | Potency [4] | Potency [5] | outcome [6] | outcome [7] | outcome [8] | outcome [9] | outcome [10] | Potency [11] | Potency [12] | Potency [15] | outcome [13]

Cc1[nH]cnc1-c1ccc(Cl)cc1
inactive: outcome [1] | Potency [2] | Potency [17] | Potency [4] | outcome [7] | outcome [8] | outcome [10] | Potency [12] | Potency [15] | outcome [13] | Potency [14]

C=C(C)C1CCC(C)(O)CC1 (configuration not stated)
inactive: outcome [1] | Potency [2] | Potency [17] | Potency [5] | outcome [7] | outcome [8] | outcome [9] | outcome [10] | Potency [11] | Potency [12] | Potency [15] | Potency [14] | Potency [16]

CCCC(=O)C(C)=O
inactive: outcome [1] | Potency [2] | Potency [4] | Potency [5] | outcome [8] | Potency [11] | Potency [12] | Potency [15] | outcome [13] | Potency [14] | Potency [16]

CC(N)C(=O)OC(C)(C)Cc1ccc(Cl)cc1 (configuration not stated)
inactive: outcome [1] | Potency [17] | Potency [3] | outcome [6] | outcome [7] | outcome [8] | Potency [11] | Potency [12] | outcome [13] | Potency [14]

CC(CC=O)CCCC(C)(C)O (configuration not stated)
inactive: outcome [1] | Potency [2] | Potency [4] | outcome [6] | outcome [7] | outcome [8] | Potency [11] | Potency [12] | Potency [15] | outcome [13] | Potency [14] | Potency [16] | max activation [18] -1.75% | Potency [19] | Potency [20]

CCC(C)NC(N)=O (configuration not stated)
inactive: outcome [1] | Potency [2] | Potency [4] | Potency [5] | outcome [8] | outcome [9] | outcome [10] | Potency [11] | outcome [13] | Potency [14] | Potency [16]
